{"source": "PubChem BioAssay AID624288", "about": "(National Center for Advancing Translational Sciences (NCATS), 2012)", "note": "Screen size: about 340,000 compounds; about 1,400 (0.41%) were called active. Inconclusive results (about 4%) are left out. The sample as a whole holds a higher share of actives than the screen did. A number with no mark means an inactive call. Calls follow the shape of the full dose curve; cell line not stated here. % is scaled to controls: 0 for no effect and ±100 for the full control effect; potency is read from the fitted curve at half-maximal effect."}
{"assay": "qHTS for Antagonists of gsp, the Etiologic Mutation Responsible for Fibrous Dysplasia/McCune-Albright Syndrome: qHTS; also: nearly all actives have a fitted effect of over 65% in size", "conditions": "gsp-mutant cells, cAMP HTRF, 30 min; series mostly up to 76.9 µM; activity change, negative = inhibition: at the top concentration", "description": "McCune-Albright syndrome (MAS) is a rare disease caused by somatic mutations in Gsgsp), a widely expressed protein central in signal transduction from G-coupled protein receptors (GPCRs). The disease symptoms are diverse, owing to the fact that the patients are mosaics with varying degrees of tissue involvement. Greater than 90% of the mutations in Gs in MAS occur at the R201 position and are equally divided between R201H and R201C. The R201 residue is central in the intrinsic GTPase activity of Gs and the H and C mutations lead to loss of, or impairment of, the GTPase activity. The intrinsic GTPase activity is necessary to terminate the interaction between Gs and adenylate cyclase, and to terminate the cAMP-mediated signaling of the given GPCR pathway. Thus, these activating mutations lead to ligand-independent activation of GPCR pathways. The tissue phenotype is determined by the role of Gs in the function of a given cell, and excess Gs/cAMP signaling in that cell. For example, pituitary somatotrophs overproduce growth hormone in a growth hormone releasing hormone-independent fashion, and gigantism/acromegaly ensues. Skeletal stem cells in the bone marrow behave as if they are under constant parathyroid hormone stimulation and fail to differentiate into osteoblasts and osteocytes, and proliferate as immature osteogenic cells and lead to the marrow fibrosis of fibrous dysplasia of bone. The goal of this project is to identify molecules with inhibitory activity at gsp mutations that will not only allow for in-depth study of the underlying molecular and cellular pathophysiology, but also serve as compounds from which drugs to treat FD/MAS can be developed NIH Chemical Genomics Center [NCGC] NIH Molecular Libraries Probe Centers Network [MLPCN] MLPCN Grant: IRP-FT-DE-2011-01 Assay Submitter (PI): Michael Collins, NIDCR\n1.#Seed 2000 cells/well in 6 ul DMEM 10% FBS, 1% Pen/Strep, 0.5 mg/ml G418 2.#Incubate 16-24 hr at 37C, 5% CO2, 95% humidity 3.#Aspirate leaving 1 ul residual volume 4.#Dispense 5 ul/well DPBS + 1 mM CaCl2, 0.5 mM MgCl2, 0.05% BSA, 0.005% Tween 20 5.#Aspirate leaving 2 ul residual volume 6.#Dispense 23 nl/well compounds in DMSO 7.#Dispense 1 ul/well 300 uM Ro-20174 in DMEM 10% FBS 8.#Incubate 30 min at 37C, 5% CO2, 95% humidity 9.#Dispense 1.5 ul/well HTRF reagent: cAMP-d2 in lysis buffer 10.#Dispense 1.5 ul/well HTRF reagent: anti-cAMP antibody-K in lysis buffer 11.#Incubate 30 min at room temperature 12.#Detect HTRF signal using EnVision plate reader", "units": {"activity change, negative = inhibition": "%"}}
{"smiles": "Cc1ccc(OCCNC(=O)c2cccc(S(=O)(=O)N3CCN(Cc4ccccc4)CC3)c2)cc1", "activity change, negative = inhibition": -9.83}
{"smiles": "COc1ccc(CCNC(=O)COc2cc(C)cc3oc(=O)c(C)c(C)c23)cc1OC", "activity change, negative = inhibition": 4.24}
{"smiles": "COC1C(CO)OC(n2cnc3c(=S)nc(N)[nH]c32)C1O", "note": "(stereo not drawn)", "activity change, negative = inhibition": -0.246}
{"smiles": "COc1ccc(Cl)cc1C=CC=Nc1ccc(S(N)(=O)=O)cc1", "activity change, negative = inhibition": 0.98}
{"smiles": "CCN(CC)CCCN1C(=O)C(=O)/C(=C(/O)c2c(C)nc3ccccn23)C1c1ccc(C)o1", "note": "(stereo not drawn)", "activity change, negative = inhibition": 8.42}
{"smiles": "CC(=O)OC(C)C[N+](C)(C)C", "note": "(stereo not drawn)", "activity change, negative = inhibition": 1.38}
{"smiles": "CCCN(CC(=O)Nc1ccccc1C)C(=O)c1ccc(OCC(=O)N2CCOCC2)c(OCC)c1", "activity change, negative = inhibition": -2.96}
{"smiles": "CC(=O)NCCC(=O)Nc1nc(-c2ccc3c(c2)OCCO3)cs1", "activity change, negative = inhibition": 1.23}
{"smiles": "Cc1ccc(-c2csc(-c3c[nH]c4ccccc34)n2)cc1", "activity change, negative = inhibition": -14.8}
{"smiles": "CN1CCOC1c1ccc(C2OCCN2C)cc1", "note": "(stereo not drawn)", "activity change, negative = inhibition": -2.61}
{"smiles": "COc1ccc(OC)c(Cc2cnc3nc(N)nc(N)c3c2C)c1", "activity change, negative = inhibition": -2.01}
{"smiles": "COC(=O)Cc1nc2c(N)nc(N)nc2[nH]c1=O", "activity change, negative = inhibition": -0.61}
{"smiles": "COc1ccc2oc(N)nc2c1", "activity change, negative = inhibition": 7.22}
{"smiles": "CC(C)OCCCNC(=O)c1cc(Sc2ccc(F)cc2)nc2ccccc12", "activity change, negative = inhibition": 16}
{"smiles": "Cn1c2ccccc2c(=O)c2c(=O)n(Cc3ccco3)c(COc3ccccc3)nc21", "activity change, negative = inhibition": -3.84}
{"smiles": "CCCCN1CC(COCc2ccccc2)OCCS1(=O)=O", "note": "(stereo not drawn)", "activity change, negative = inhibition": 12.5}
{"smiles": "Cc1ccc(S(=O)(=O)c2cc3c(=O)n4cccc(C)c4nc3n(CCc3ccccc3)c2=N)cc1C", "activity change, negative = inhibition": 8.56}
{"smiles": "O=C(Cc1ccc(S(=O)(=O)N2CCOCC2)s1)Nc1ccc(Br)c(C(F)(F)F)c1", "activity change, negative = inhibition": -38.2}
{"smiles": "CCOC(=O)c1ccccc1OC(=O)Oc1ccccc1C(=O)OCC", "activity change, negative = inhibition": -13}
{"smiles": "O=C(c1cccc(F)c1)N1CCN(c2ccc([N+](=O)[O-])c(N3CCCCC3)c2)CC1", "activity change, negative = inhibition": -11.9}
{"smiles": "O=C(Nc1nc2ccccc2s1)c1ccc2c(c1)OCO2", "activity change, negative = inhibition": -20.8}
{"smiles": "CC12CCCCC1=CC(=O)CC2", "note": "(stereo not drawn)", "activity change, negative = inhibition": -0.525}
{"smiles": "O=C(Nc1nc(-c2ccc3c(c2)OCO3)cs1)c1ccncc1", "Potency": "39.8 µM (active)"}
{"smiles": "COc1cc(C2c3cc4c(cc3C(O)C3COC(=O)C23)OCO4)cc(OC)c1OC", "note": "(stereo not drawn)", "activity change, negative = inhibition": 16.2}
{"smiles": "CCCCN1CC(COc2ccccc2)Oc2cccc(F)c2S1(=O)=O", "note": "(stereo not drawn)", "activity change, negative = inhibition": -12.9}
{"smiles": "N#CC1(Nc2ccc(-c3ccc(Cl)cc3)cc2)CCCC1", "activity change, negative = inhibition": 2.59}
{"smiles": "COc1cc(NC(=O)C2=CC(c3ccco3)=NS(=O)(=O)N2C)cc(OC)c1OC", "activity change, negative = inhibition": -2.3}
{"smiles": "Cc1ccc(C(=O)OCC(=O)N2CCCCCC2)cc1S(=O)(=O)N1CCOCC1", "activity change, negative = inhibition": -6.68}
{"smiles": "O=C(c1ccc(N2CCOCC2)c([N+](=O)[O-])c1)N1CCN(c2ccccc2F)CC1", "activity change, negative = inhibition": -2.65}
{"smiles": "Cc1ccc(C2=Nc3c(ccc4ccccc34)C(c3ccncc3)=NN2)cc1", "Potency": "31.6 µM (active)"}
{"smiles": "COc1cc(NC(=O)C2=CC(c3ccc(C)cc3)=NS(=O)(=O)N2C)cc(OC)c1OC", "activity change, negative = inhibition": -12.6}
{"smiles": "Cc1ccc(S(=O)(=O)N2CCN(C(=O)c3cc(S(=O)(=O)N4CCOCC4)ccc3F)CC2)cc1", "activity change, negative = inhibition": 6.87}
{"smiles": "CCOc1ccc2c(c1)C(c1ccc(C)cc1)=NNC(c1ccc(C)cc1)=N2", "activity change, negative = inhibition": -5.6}
{"smiles": "O=C(O)C(CCc1ccccn1)c1ccccc1", "note": "(stereo not drawn)", "activity change, negative = inhibition": 1.38}
{"smiles": "Cc1onc(-c2c(F)cccc2Cl)c1C(=O)Nc1cccc(S(=O)(=O)N2CCCCC2)c1", "activity change, negative = inhibition": -15.9}
{"smiles": "CC(=O)c1ccc(NC(=O)C(C)OC(=O)c2ccc(NS(=O)(=O)c3ccc4[nH]c(=O)[nH]c4c3)cc2)cc1", "note": "(stereo not drawn)", "activity change, negative = inhibition": 3.15}
{"smiles": "CC(=O)Oc1ccc2c(c1)C(=O)c1ccccc1C2=O", "activity change, negative = inhibition": -0.802}
{"smiles": "O=C(CCCN1C(=O)/C(=C/c2cccs2)SC1=S)Nc1ccc(O)cc1", "activity change, negative = inhibition": -10.1}
{"smiles": "Cc1ccccc1OCC(=O)Nc1ccc(N2CCN(C(=O)C(C)C)CC2)c(Cl)c1", "Potency": "31.6 µM (active)"}
{"smiles": "CCOC(=O)[C@H]1[C@H]2COc3ccc(Br)cc3[C@@H]2N2C(=O)CN(C)C(=O)[C@@]12C", "activity change, negative = inhibition": 0.52}
{"smiles": "CC(=O)C12CC(C)=C(C)CC1CC1C3CCC4=CC(=O)CCC4(C)C3CCC12C", "note": "(stereo not drawn)", "activity change, negative = inhibition": -11.6}
{"smiles": "O=C(Nc1ccccc1)c1ccccc1NC(=O)C(F)(F)F", "Potency": "31.6 µM (active)"}
{"smiles": "O=C(CC(O)(C(F)(F)F)C(F)(F)F)Nc1ccc(Cl)c(Cl)c1", "Potency": "7.08 µM (active)"}
{"smiles": "CC(=O)OCCC(C)C", "activity change, negative = inhibition": 9.48}
{"smiles": "CC(=O)c1c(C)[nH]c(C(=O)COC(=O)c2cccc(S(=O)(=O)N(C)c3ccccc3)c2)c1C", "Potency": "31.6 µM (active)"}
{"smiles": "CSc1ncnc2c1ncn2CC(=O)C1CCC2C3CCC4=CC(=O)CCC4(C)C3CCC12C", "note": "(stereo not drawn)", "Potency": "31.6 µM (active)"}
{"smiles": "O=C(NCc1ccccc1)c1cccc(NC(=O)C2CCCCC2)c1", "activity change, negative = inhibition": -0.777}
{"smiles": "CCCc1ccc(-c2c(C)sc(NC(=O)c3ccnn3C)c2C#N)cc1", "Potency": "20 µM (active)"}
{"smiles": "O=C1OC(Oc2ccc(Br)cc2)(c2ccccc2)c2ccccc21", "note": "(stereo not drawn)", "activity change, negative = inhibition": -18}
{"smiles": "FC(F)(F)c1ccc(-c2cccc3c2C2CC3CCN2Cc2ccccc2)cc1", "note": "(stereo not drawn)", "activity change, negative = inhibition": -6.66}
{"smiles": "NC(=O)C1(Nc2ccc([N+](=O)[O-])cc2)CCCC1", "activity change, negative = inhibition": 7.87}
{"smiles": "Cc1ccc(NC(=O)Nc2nnc(-c3ccncc3)s2)cc1", "Potency": "50.1 µM (active)"}
{"smiles": "COc1ccccc1NC(=O)N(O)C1(C#N)CCCCC1", "activity change, negative = inhibition": 10.5}
{"smiles": "Cc1c(CN2CC[C@@H](N3CCN(c4ccccn4)CC3)[C@H](O)C2)[nH]c2ccc(F)cc12", "activity change, negative = inhibition": 4.63}
{"smiles": "O=C(N/N=C/c1cccc(Br)c1)c1ccc(N2CCCC2=O)cc1", "Potency": "31.6 µM (active)"}
{"smiles": "c1ccc(-c2c[nH]c(-c3ccccc3)c2)cc1", "activity change, negative = inhibition": -13.3}
{"smiles": "Cc1ccc(/C=C2\\SC(=S)N(CCC(=O)Nc3ccc(O)cc3)C2=O)cc1", "activity change, negative = inhibition": 4.75}
{"smiles": "C=CC(=O)Nc1ccc(Nc2ccnc(Nc3ccc(N4CCN(C)CC4)cc3)n2)cc1", "activity change, negative = inhibition": -4.93}
{"smiles": "COc1ccc(CNC(=O)COC(=O)c2ccc(C)c(S(=O)(=O)N3CCOCC3)c2)cc1OC", "activity change, negative = inhibition": -4.89}
{"smiles": "COc1ccc(-n2cnc3cc(NCc4ccco4)ccc32)cc1", "activity change, negative = inhibition": -16}
{"smiles": "O=C(O)c1ccc(NN=CC2=C(N3CCOCC3)/C(=C/c3ccccc3)CC2)cc1", "Potency": "10 µM (active)"}
{"smiles": "O=C(NCCc1csc(-c2ccccc2)n1)c1ccccc1F", "activity change, negative = inhibition": -20.8}
{"smiles": "CC(C)Cc1nnc(N)s1", "activity change, negative = inhibition": 5.9}
{"smiles": "O=C(Nc1nnc(S(=O)(=O)N2CCOCC2)s1)c1cccc(Br)c1", "Potency": "44.7 µM (active)"}
{"smiles": "CC1CN(Cc2ccccc2)C(=S)NC1=O", "note": "(stereo not drawn)", "activity change, negative = inhibition": 11.6}
{"smiles": "O=C(c1cccnc1)N(Cc1ccccc1)C(=O)c1cccnc1", "activity change, negative = inhibition": 5.46}
{"smiles": "COc1ccc(N2CCN(C(=O)CNC(=O)c3ccc(Br)o3)CC2)cc1", "activity change, negative = inhibition": 5.12}
{"smiles": "Cc1ccc(CS(=O)(=O)c2ncc(Cl)c(C(=O)Nc3nnc(C)s3)n2)cc1", "Potency": "31.6 µM (active)"}
